Where “and” joins values, the source holds several entries; their conditions need not be identical. Equal entries are not always repeated. Compounds without any hit were thinned out: in the full panel of roughly 79,000, 15% have a hit. Calls of active or inactive are those of the source. Rule as the data show it: active = growth inhibition above about 70%; inactive = the rest.
Assay: NCI Yeast Anticancer Drug Screen. Data for the mlh1 rad18 strain (AID 175)
Conditions: S. cerevisiae mlh1 rad18 strain growth inhibition; at 50.0 µM; hits give high values
Protocol: Growth inhibition of yeast strains with defined genetic alterations is measured as a screen for potential anti-cancer activity. Selected strains with alterations in DNA damage repair or cell cycle control were exposed to compounds and growth inhibition was measured relative to vehicle treated controls. The strain used in this assay is mlh1 rad18
In the case of `CC(C)Oc1ccc(C(=O)NS(=O)(=O)c2ccc(N)cc2)cc1`, the growth inhibition is reported as -8.4% (inactive). In the case of `O=C1CC(c2ccccc2)NCCCCN2CC(CN1)C(C(O)c1ccccc1)C2=O` (stereo not given), the growth inhibition is reported as -49% (inactive). For `COc1ccc(NC(=S)N(C)C)cc1`, the growth inhibition was 3.1% (inactive). With `Nc1cc(S(=O)(=O)c2ccc(O)c(N)c2)ccc1O` the growth inhibition was 9.05% (inactive). In the case of `C[Si](C)(CCl)N[Si](C)(C)CCl`, the growth inhibition is reported as -6.1% (inactive). For `COc1cc(/C=N/NC(=O)c2cccs2)cc(OC)c1OC`, the growth inhibition was -13.3% (inactive). In the case of `O=S(=O)(O)c1ccc(-c2ccccc2)cc1`, the growth inhibition is reported as -5.4% (inactive). For `N#[N+]c1ccc2c(S(=O)(=O)O)cccc2c1O`, the growth inhibition was -25.7% (inactive). In the case of `COc1ccc2cc1Oc1ccc(cc1)CC1c3cc(OC)c(cc3CCN1C)Oc1c(OC)c(OC)cc3c1C(C2)N(C)CC3` (stereo not given), the growth inhibition is reported as -43.3% (inactive). In the case of `COc1cc(/C=N/NC(=O)c2ccncc2)cc(OC)c1OC`, the growth inhibition is reported as -16.5% (inactive). With `CC(=O)NS(=O)(=O)c1ccc2sc(C)nc2c1` the growth inhibition was -27.7% (inactive). In the case of `Oc1cc(Br)ccc1C=Nc1ccc(N2CCCCC2)cc1`, the growth inhibition is reported as 17.8% (inactive). For `COc1cc(/C=N/N2C(=O)c3ccccc3C2=O)ccc1O`, the growth inhibition was 25.9% (inactive). For `COc1ccc(/C=c2\[nH]c3nc(=O)c(N4CCOCC4)c(N)n3c2=O)cc1`, the growth inhibition was -10.2% (inactive). With `Cc1ccc(N2CCOC2=O)cc1N1CCOC1=O` the growth inhibition was -10.7% (inactive). In the case of `Cc1ccc(N2CSC(=S)N(c3ccc(C)cc3)C2)cc1`, the growth inhibition is reported as 46.6% (inactive). In the case of `O=C(CC(CC(=O)c1ccccc1)c1ccco1)c1ccccc1`, the growth inhibition is reported as -8.65% (inactive). In the case of `Fc1ccc(Nc2nc(Cl)c3[nH]cnc3n2)cc1Cl`, the growth inhibition is reported as -28.7% (inactive). In the case of `CCOc1ccc(NC(=O)C2CCC(C)(C(=O)O)C2(C)C)cc1` (stereo not given), the growth inhibition is reported as -0.8% (inactive). For `Cc1c(Cl)cccc1NCN1C(=O)c2ccccc2C1=O`, the growth inhibition was 31.5% (inactive). With `Nc1ccccc1SC1CC(=O)N(c2ccccc2Cl)C1=O` (stereo not given) the growth inhibition was -6.5% (inactive). With `NC(=S)Nc1[nH]c(=S)nc2c1SC1=N/C(=C\c3ccco3)C(=O)N12` the growth inhibition was 28.2% (inactive). With `CCn1c2c(c3ccccc3c1=O)C(=O)c1ccccc1-2` the growth inhibition was -49.4% (inactive). In the case of `Cc1ccc(OCC2OC(n3cnc4c(Cl)nc(Cl)nc43)CC2Oc2ccc(C)cc2)cc1` (stereo not given), the growth inhibition is reported as -33.5% (inactive). In the case of `CC(=O)NC(C(=O)O)C(C)C.CC(=O)NC(C(=O)O)C(C)C.[NH-]C1CCCCC1[NH-].[Pt+2]` (stereo not given), the growth inhibition is reported as 7.05% (inactive) and 50% (inactive). With `CCOC(=O)C1CCC(C(=O)OCC)N1c1ccc(C=O)cc1` (stereo not given) the growth inhibition was -3.45% (inactive). With `COc1cc(/C=C2\CN(C)C(=O)C2=O)ccc1O` the growth inhibition was -12.2% (inactive). In the case of `COc1ccc(NCc2ccc(C)cc2)cc1`, the growth inhibition is reported as 3.45% (inactive). In the case of `N=C(N)c1ccc(N=NNc2ccc(C(=N)N)cc2)cc1`, the growth inhibition is reported as 84% (active). With `Oc1ccccc1C=Nc1ccccc1C(F)(F)F` the growth inhibition was 25.2% (inactive). For `COc1ccc(C(C(N)=O)N2CCCC2)cc1` (stereo not given), the growth inhibition was 16.6% (inactive). With `Clc1cccc(Cl)c1Br` the growth inhibition was 16.9% (inactive). In the case of `O=C(O)C1(c2ccc(Cl)cc2)CCCC1`, the growth inhibition is reported as 60.6% (inactive). In the case of `COc1cc2oc3c(c(=O)c2c(O)c1/C=C/C(C)C)CCC(C)(C)Oc1cc(O)ccc1-3`, the growth inhibition is reported as -26.4% (inactive). In the case of `NC1N=C(c2ccc(Cl)cc2)C2=C(N1)c1ccccc1CC2` (stereo not given), the growth inhibition is reported as -50.7% (inactive). In the case of `Cc1ccc(C)c(NC(=O)/C(=N\N)C(c2cnc3ccc([N+](=O)[O-])cc3n2)[N+](=O)[O-])c1` (stereo not given), the growth inhibition is reported as 28.6% (inactive). With `O=C(N/N=C/c1ccc2c(c1)CCC2)c1cccc([N+](=O)[O-])c1` the growth inhibition was -15.8% (inactive). In the case of `Cc1ccc(-c2noc(C)n2)cc1`, the growth inhibition is reported as 9.2% (inactive). With `CCCCCCC(=O)CCCC(C)CCCC(C)C` (stereo not given) the growth inhibition was -3.85% (inactive). In the case of `O=C1OC(=O)C2C1OC1C(=O)OC(=O)C12` (stereo not given), the growth inhibition is reported as -28.1% (inactive).
